# Laboratory results as given in PubChem BioAssay (Tox21).
# Inconclusive results are not listed. Where a call stands in place of a potency, no number is given. Active and inactive are the calls of the source. Calls follow the shape of the full dose curve.
# Target: Vitamin D3 receptor (Homo sapiens) (UniProt P11473)
# Assay: qHTS assay to identify small molecule agonists of the vitamin D receptor (VDR) signaling pathway (AID 743222)
# Details: HEK293T VDR-UAS-bla, beta-lactamase FRET ratio, 16 h; series mostly up to 63.5 µM
# From the text: National Center for Advancing Translational Sciences [NCATS]
# NIH Chemical Genomics Center [NCGC]
# U.S. Environmental Protection Agency [EPA]
# National Institutes of Environmental Health Sciences [NIEHS]
# National Toxicology Program [NTP]
# U.S. Food and Drug Administration [FDA]
# The vitamin D receptor (VDR), a member of nuclear hormone receptor superfamily, plays a critical role in calcium homeostasis and bone metabolism. It is also involved in cell differentiation and growth, and thrombogenicity.
# Tox21 Assay Protocol Summary:
# VDR-bla cells were dispensed at 2,000 cells/6 uL/well into black wall/clear-bottom 1536-well plates using a Multidrop Combi (Thermo Fisher Scientific, Waltham, MA) dispenser. After the assay plates were incubated at a 37C and 5% CO2 for 4 h, 23 nL of compounds dissolved in DMSO, positive controls or DMSO only was transferred to the assay plate by a Pintool station (Kalypsys, San Diego, CA). The plates were incubated at 37C and 5% CO2 for 16 h. After 1 uL of LiveBLAzerTM B/G FRET substrate was added using a Bioraptr Flying Reagent Dispenser (FRD) workstation (Beckman Coulter, Indianapolis, IN, USA), the plates were incubated at room temperature for 2 h, and fluorescence intensity was measured by an Envision plate reader (PerkinElmer, Shelton, CT).
# Vitamin D3 receptor (Homo sapiens), sequence (P11473 whole entry, looked up): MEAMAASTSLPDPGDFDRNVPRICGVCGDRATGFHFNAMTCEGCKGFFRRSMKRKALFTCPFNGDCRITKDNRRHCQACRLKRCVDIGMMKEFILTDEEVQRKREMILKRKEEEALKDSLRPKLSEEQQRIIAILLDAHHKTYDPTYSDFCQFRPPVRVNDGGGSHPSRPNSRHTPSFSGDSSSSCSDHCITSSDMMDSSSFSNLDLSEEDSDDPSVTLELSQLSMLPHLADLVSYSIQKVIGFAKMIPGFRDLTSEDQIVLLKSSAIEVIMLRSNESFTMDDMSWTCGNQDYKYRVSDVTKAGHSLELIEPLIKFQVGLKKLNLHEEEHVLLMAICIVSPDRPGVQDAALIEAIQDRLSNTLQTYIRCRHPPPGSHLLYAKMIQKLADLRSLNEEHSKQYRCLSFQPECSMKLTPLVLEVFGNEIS
row,Compound,Potency
1,CCCCCCCC/C=C\CCCCCCCC(=O)NCc1ccc(O)c(OC)c1,inactive
2,CCN(CC)CCOC(=O)C1(C2CCCCC2)CCCCC1,inactive
3,O=Cc1ccc(F)cc1,inactive
4,CCOC(=O)N1CCC(=C2c3ccc(Cl)cc3CCc3cccnc32)CC1,inactive
5,CCCCCCC(C)OC(=O)COc1nc(F)c(Cl)c(N)c1Cl (stereo not given),inactive
6,CSc1ccc2c(c1)N(CCC1CCCCN1C)c1ccccc1S2 (stereo not given),inactive
7,CNC(=O)c1cc(Oc2ccc(NC(=O)Nc3ccc(Cl)c(C(F)(F)F)c3)cc2)ccn1,inactive
8,C=CC(=C)CCC=C(C)C,inactive
9,CCN(CC)CCSC(=O)C(c1ccccc1)c1ccccc1,inactive
10,O=C1OC(OC(=O)c2cccnc2Nc2cccc(C(F)(F)F)c2)c2ccccc21 (stereo not given),inactive
11,CSc1c(Cl)c(Cl)c(Cl)c(Cl)c1Cl,inactive
12,CCN(CC)CCCN(c1ccccc1)C1Cc2ccccc2C1,inactive
13,CC(CN(C)C)CN1c2ccccc2CCc2ccccc21 (stereo not given),inactive
14,C1CC(COCC2CO2)CCC1COCC1CO1 (stereo not given),inactive
15,C=CC(=O)OCCC#N,inactive
16,Oc1ccc(-c2ccc(O)cc2)cc1,inactive
17,c1ccc(Nc2cccc3ccccc23)cc1,inactive
18,COC(=O)[C@]1(C)CCC[C@@]2(C)[C@H]1CC=C1C=C(C(C)C)CC[C@@H]12,inactive
19,CCCCCCCCCCCCCCNCCO,inactive
20,O=C(O)CCCCCCC(=O)O,inactive

row,Compound,Potency
1,CCc1cccc(C)c1,inactive
2,CCCC(CC)CCCCCCCN (stereo not given),inactive
3,CC(NCCC(c1ccccc1)c1ccccc1)c1ccccc1 (stereo not given),inactive
4,CC(C)N=C(N)/N=C(\N)Nc1ccc(Cl)cc1,inactive
5,Brc1ccccc1-c1ccccc1,inactive
6,CC1(C)C(=O)N(Br)C(=O)N1Br,inactive
7,NC(=O)c1nc(-c2cccc(-c3cc(F)ccc3OCC(F)(F)C(F)(F)F)c2)n[nH]1,inactive
8,O=C(O)CC(=O)O,inactive
9,CCCCCCCCCCCC(=O)N(CC)CC,inactive
10,CCCCCCCC/C=C\CCCCCCCC(=O)OCCOC(=O)CCCCCCC/C=C\CCCCCCCC,inactive
11,CCCCCCCCCCCCCOP(=O)(O)O,inactive
12,O=C(c1ccccc1)c1cc(Cl)ccc1O,inactive
13,Clc1ccc(C(Cn2ccnc2)OCc2ccsc2Cl)c(Cl)c1 (stereo not given),inactive
14,Clc1ccc(C(Cn2ccnc2)OCc2c(Cl)cccc2Cl)c(Cl)c1 (stereo not given),inactive
15,CC(C)c1ccc(O)c(C(C)C)c1,inactive
16,O=C1Nc2ccc(Cl)cc2[C@@](C#CC2CC2)(C(F)(F)F)O1,inactive
17,CCCCNc1c(C(=O)OCC)c(C)nc2c1cnn2CC,inactive
18,CCOC(=O)[C@@](C)(N)Cc1ccc(O)c(O)c1,inactive
19,CCCCCCOc1ccc(O)cc1,inactive
20,Cc1c(C)n(Cc2ccccc2)c2ccc(C(=O)OCCN(C)C)cc12,inactive
